Measurements as given in PubChem BioAssay (NCI).
About 79,000 compounds went through this panel and 15% of them were active in at least one assay; those are over-represented in the sample as a whole. The source made the active and inactive calls. Cut-off read from the data, not from the text of the source: active = growth inhibition above about 70%; inactive = the rest.

Key:
[1] = NCI Yeast Anticancer Drug Screen. Data for the rad52 strain (AID 147);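 note: 0% = growth of vehicle-treated control cultures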; settings: S. cerevisiae rad52 mutant growth inhibition, active compounds read high
Summary of the method: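 Inhibition of yeast growth, referenced to vehicle controls, was the measured output for a strain with defective DNA damage repair.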

[2] = NCI Yeast Anticancer Drug Screen. Data for the wt1 strain (AID 149);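 note: 0% = growth of vehicle-treated wt1 cultures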; settings: S. cerevisiae wt1 strain (SPY 50644) growth inhibition, active compounds read high
Summary of the method: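 Using yeast strain wt1, compound-induced growth inhibition was determined against vehicle-treated cultures.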

[3] = NCI Yeast Anticancer Drug Screen. Data for the rad50EPP+ strain (AID 151);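 note: 0% = growth of vehicle-treated control cultures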; settings: S. cerevisiae rad50 mutant strain, active compounds read high
Summary of the method: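 Genetically defined yeast (rad50EPP+, DNA damage repair alteration) is grown with compound, and inhibition of growth is expressed relative to vehicle-treated controls.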

[4] = NCI Yeast Anticancer Drug Screen. Data for the mgt1 strain (AID 153); settings: S. cerevisiae mgt1 mutant growth inhibition, active compounds read high
Summary of the method: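 In the mgt1 strain, test compounds were added and growth inhibition was determined relative to vehicle-treated controls.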

[5] = NCI Yeast Anticancer Drug Screen. Data for the rad50 strain (AID 155);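 note: 0% = growth of vehicle-only cultures of the same strain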; settings: S. cerevisiae rad50 strain growth inhibition, active compounds read high
Summary of the method: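 Relative growth inhibition (compound vs vehicle) was measured in yeast with a defined repair-gene alteration.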

[6] = NCI Yeast Anticancer Drug Screen. Data for the mec2-1 strain (AID 157); settings: S. cerevisiae mec2-1 strain, active compounds read high
Summary of the method: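 Each compound was tested on mec2-1 yeast, a strain altered in DNA damage repair or cell cycle control. Growth inhibition is reported relative to vehicle.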

[7] = NCI Yeast Anticancer Drug Screen. Data for the rad14 strain (AID 159);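 note: 0% = growth of vehicle-treated control cultures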; settings: S. cerevisiae rad14 strain growth inhibition, active compounds read high
Summary of the method: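 Screen for anticancer potential: a yeast strain altered in DNA damage repair is grown with compound, and reduced growth is quantified against vehicle controls.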

[8] = NCI Yeast Anticancer Drug Screen. Data for the sgs1 mgt1 strain (AID 161);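 note: 0% = growth of cultures given vehicle only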; settings: S. cerevisiae sgs1 mgt1 strain, active compounds read high
Summary of the method: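 Read-out: growth inhibition vs vehicle controls. Cells: mutant yeast strain deficient in DNA damage repair.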

[9] = NCI Yeast Anticancer Drug Screen. Data for the cln2 rad14 strain (AID 165);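 note: 0% = growth equal to vehicle treated cultures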; settings: S. cerevisiae cln2 rad14 strain, active compounds read high
Summary of the method: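 Test compounds were added to cln2 rad14 yeast cultures; inhibition of growth was then determined by comparison with vehicle treatment.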

[10] = NCI Yeast Anticancer Drug Screen. Data for the bub3 strain (AID 167); settings: S. cerevisiae bub3 mutant strain, active compounds read high
Summary of the method: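 Screening used yeast with an engineered genetic alteration affecting cell cycle control. Compound-exposed cultures were compared with vehicle cultures, and reduced growth was taken as inhibition.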

[11] = NCI Yeast Anticancer Drug Screen. Data for the wt2 strain (AID 169);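 note: 0% = growth of vehicle-treated yeast cultures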; settings: S. cerevisiae wt2 strain growth inhibition, active compounds read high
Summary of the method: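 The panel's yeast strains carry defined changes in DNA repair or cell cycle genes. Each strain is grown with compound, and growth loss is scored relative to vehicle.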

[12] = NCI Yeast Anticancer Drug Screen. Data for the mlh1 strain (AID 171);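 note: 0% = growth of vehicle-treated control cultures of the same strain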; settings: S. cerevisiae mlh1 strain growth inhibition, active compounds read high
Summary of the method: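 Inhibition values reflect reduced yeast growth in the presence of compound, referenced to vehicle controls, using a strain chosen for its alteration in DNA repair or cell cycle control.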

[13] = NCI Yeast Anticancer Drug Screen. Data for the sgs1 strain (AID 173);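 note: 0% = growth of vehicle-only control cultures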; settings: S. cerevisiae sgs1 mutant, active compounds read high
Summary of the method: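 Vehicle-treated cultures served as reference for growth inhibition of a yeast strain altered in DNA damage repair or cell cycle control after compound exposure.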

[14] = NCI Yeast Anticancer Drug Screen. Data for the mlh1 rad18 strain (AID 175); settings: S. cerevisiae mlh1 rad18 strain growth inhibition, active compounds read high
Summary of the method: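 Inhibition values reflect reduced growth of mutant yeast versus vehicle-treated controls following compound exposure; the mutations affect DNA damage repair.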

[15] = NCI Yeast Anticancer Drug Screen. Data for the rad18 strain (AID 177); settings: S. cerevisiae rad18 mutant growth inhibition, active compounds read high
Summary of the method: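 Steps: expose repair-mutant yeast to compound; measure growth; express as inhibition relative to vehicle control.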

[16] = at 5.0 µM (retest, dose inferred, filed as 0.5)
[17] = at 50.0 µM (retest, dose inferred, filed as 5.0)

Measured: growth inhibition

CC(=O)O[C@H]1CC[C@@]2(C)C(=CC[C@@H]3C2CC[C@]2(C)C(=O)NC(=O)CC32)C1 (stereo partly drawn)
inactive: [1]; at 1.2 µM -33% | [1]; at 3.7 µM -35% | [1]; at 11.0 µM -42% | [1]; at 33.0 µM -29% | [1]; at 100.0 µM -41% | [2]; at 1.2 µM -17% | [2]; at 3.7 µM -7% | [2]; at 11.0 µM -21% | [2]; at 33.0 µM -17% | [2]; at 100.0 µM -21% | [3]; at 1.2 µM -8% | [3]; at 3.7 µM 0% | [3]; at 11.0 µM 25% | [3]; at 33.0 µM 54% | [3]; at 100.0 µM 27% | [4]; at 1.2 µM -28% | [4]; at 3.7 µM -19% | [4]; at 11.0 µM 56% | [5]; at 1.2 µM -31% | [5]; at 3.7 µM -29% | [5]; [16] -21% | [5]; at 11.0 µM -20% | [5]; at 33.0 µM -25% | [5]; [17] -29% | [5]; at 50.0 µM 12.4% | [5]; at 100.0 µM -28% | [6]; at 1.2 µM -21% | [6]; at 3.7 µM -15% | [6]; [16] -44% | [6]; at 11.0 µM -13% | [6]; at 33.0 µM -43% | [6]; [17] -6% | [6]; at 50.0 µM -12.2% | [6]; at 100.0 µM -23% | [7]; at 1.2 µM -29% | [7]; at 3.7 µM -27% | [7]; at 11.0 µM -26% | [7]; at 33.0 µM -11% | [7]; at 100.0 µM -41% | [8]; [16] 21% | [9]; [16] -6% | [9]; [17] 13% | [9]; at 50.0 µM 29.5% | [10]; at 1.2 µM -14% | [10]; at 3.7 µM -29% | [10]; [16] 1% | [10]; at 11.0 µM -22% | [10]; at 33.0 µM -20% | [10]; [17] 46% | [10]; at 50.0 µM 9.95% | [10]; at 100.0 µM -31% | [11]; at 1.2 µM 8% | [11]; at 3.7 µM 19% | [11]; at 11.0 µM 46% | [12]; at 1.2 µM 1% | [12]; at 3.7 µM 17% | [12]; at 11.0 µM 57% | [12]; at 100.0 µM 64% | [13]; at 1.2 µM 16% | [13]; at 3.7 µM 40% | [14]; [16] -17% | [14]; [17] 3% | [14]; at 50.0 µM -0.8% | [15]; at 1.2 µM -1% | [15]; at 3.7 µM 0% | [15]; at 11.0 µM 1% | [15]; at 33.0 µM 4% | [15]; at 100.0 µM 0%
active: [4]; at 33.0 µM 76% | [4]; at 100.0 µM 70% | [8]; [17] 74% | [8]; at 50.0 µM 81.5% | [11]; at 33.0 µM 73% | [11]; at 100.0 µM 71% | [12]; at 33.0 µM 75% | [13]; at 11.0 µM 70% | [13]; at 33.0 µM 86% | [13]; at 100.0 µM 79%
